TDP1 cell CPT: DT40-hTDP1 cell growth loss with CPT | chicken DT40 Tdp1-/-;hTDP1 cells + 20 nM CPT, ATP luminescence, 48 h | 420,000 compounds, 12% hits | Potency, µM (highest dose often 46.2 µM), for inactives: top-dose activity change, negative = growth inhibition, usual class: inhibitors; further: potency means the concentration at half of the fitted maximal effect; nearly all actives have a fitted effect of over 55% in size
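Chicken DT40 Tdp1-/- cells stably complemented with human TDP1 were seeded at 400 cells/well in medium containing 20 nM camptothecin, exposed to pin-transferred compounds, and grown at 37 °C for at least 48 hr. Viability was read as ATP luminescence.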
Gal4-VP16 FLuc: counter-screen for ROR gamma inhibitors: Gal4-VP16 reporter | 310,000 compounds, 3.5% hits | AID 2546 | Potency, µM (titrated, usually from 53.6 µM), for inactives: at the top dose activity, negative = inhibition, hits mostly inhibitors | Drosophila S2 Gal4-VP16 UAS-luciferase, luminescence, 20 h;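 further: Gal4-VP16 expression switched on by copper sulfate through the metallothionein promoter; potency means the concentration at half of the fitted maximal effect; nearly all actives have a fitted effect of over 50% in size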
IL-1B inflam inh: inflammasome signaling inhibition, IL-1 beta readout; THP-1 LPS/ATP IL-1B secretion, AlphaLISA, 16 h; stronger effect = lower value; 360,000 compounds, 4.7% hits; activity change, % at 57.5 µM; in the data active means activity change below about -50%; inconclusive means mostly about -30% to -49%
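THP-1 cells pretreated 1 hr with compounds (up to 57.5 uM final), then stimulated with LPS (250 ng/mL final) plus ATP (1.25 mM final); secreted IL-1B measured by AlphaLISA after 16 hr, decreased signal indicating inhibition.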
DT40 TDP1 no CPT: qHTS for Inhibitors of human tyrosyl-DNA phosphodiesterase 1 (TDP1): qHTS in cells in absence of CPT. DT40 Tdp1-/- hTDP1 cells, no CPT, ATP luminescence, 48 h. 420,000 compounds, 15% hits. Potency, µM (highest dose often 46.2 µM), for the others: top-dose activity change, negative = growth inhibition, most hits filed as inhibitors. AID 686978, 2013; further: potency means the concentration at half of the fitted maximal effect; nearly all actives have a fitted effect of over 55% in size
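DT40 Tdp1-/-;hTDP1 cells, no CPT (DMSO vehicle only), 400 cells/well; compounds pin-transferred; ≥48 hr, 37 °C; CellTiter-Glo 30 min RT dark, luminescence read.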
RORgamma inh: inhibitors of mouse ROR gamma transcriptional activity. P51450. Drosophila S2 Gal4-RORgamma UAS-luciferase reporter, 20 h. Potency, µM (doses to about 53.6 µM), without a hit: at the highest dose activity change, negative = inhibition, hits mostly inhibitors. 310,000 compounds, 5.4% hits. AID 2551; further: potency means the concentration at half of the fitted maximal effect; nearly all actives have a fitted effect of over 60% in size
Target sequence (P51450 whole entry, looked up, the tested form may be a part): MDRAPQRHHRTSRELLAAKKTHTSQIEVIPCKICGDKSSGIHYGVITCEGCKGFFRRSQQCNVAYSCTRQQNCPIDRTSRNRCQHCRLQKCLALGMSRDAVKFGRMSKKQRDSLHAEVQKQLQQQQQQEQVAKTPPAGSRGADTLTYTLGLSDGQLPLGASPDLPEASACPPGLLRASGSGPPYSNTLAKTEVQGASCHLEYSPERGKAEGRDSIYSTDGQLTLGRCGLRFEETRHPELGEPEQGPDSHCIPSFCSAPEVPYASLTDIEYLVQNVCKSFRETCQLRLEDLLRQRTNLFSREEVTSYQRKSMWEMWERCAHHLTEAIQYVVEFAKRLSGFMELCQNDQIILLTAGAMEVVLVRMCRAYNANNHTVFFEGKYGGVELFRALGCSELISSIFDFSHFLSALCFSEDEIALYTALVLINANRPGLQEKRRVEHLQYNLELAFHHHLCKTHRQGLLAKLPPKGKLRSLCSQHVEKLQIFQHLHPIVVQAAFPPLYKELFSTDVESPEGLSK
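In this cell-based reporter format, copper sulfate (700 uM final) drives Gal4–ROR gamma fusion expression from a metallothionein promoter in Drosophila Schneider cells; compounds preincubated 1 hr, reporter read after 20 hr at ambient temperature.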
LDHA inh: inhibitors of human lactate dehydrogenase A | P00338 | purified LDHA, NADH/diaphorase-resazurin fluorescence; stronger effect = lower value | activity change, % (values are at about 110 or 230 µM) | 480,000 compounds, 0.15% hits | AID 1347041; in the data active means activity change below about -30%; inconclusive means mostly about -25% to -30%;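 further: plate controls were DMSO wells for no effect and wells without enzyme for full effect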
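Resorufin fluorescence (ex540/em590), read at 0 and 20 min after diaphorase/resazurin addition, reports the NADH left after a 5 min room-temperature reaction of 2 nM human LDH5 with 0.06 mM NADH and 0.2 mM pyruvate.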
* hit, by the source's call; ? = inconclusive; . = not tested or not shown. Most compounds without a hit are left out; they make up all but 18% or so of the library. Unless noted, the call rests on the fitted dose curve; in most records, active means well fitted curve in the direction sought with a large enough effect; inconclusive means small, poorly fitted or top-dose-only effect, or another doubt; inactive means no such curve, though single readings can be large; an effect the other way counts as inactive or inconclusive. Unless noted, on the % scale 0 is the no-effect control and ±100 the full control effect.

SMILES | TDP1 cell CPT | Gal4-VP16 FLuc | IL-1B inflam inh | DT40 TDP1 no CPT | RORgamma inh | LDHA inh
O=S(=O)(c1ccc(Cl)cc1)c1nc(-c2ccco2)oc1SCc1ccccc1F | 23µM* | . | . | 16µM* | . | -2
O=C(O)c1cc(S(=O)(=O)N2CCCCC2)ccc1N1CCOCC1 | -1% | . | 1 | 0% | . | -8
O=C(Cc1cnn(-c2ccccc2)c1)c1ccc(O)c(O)c1O | 21µM* | 11% | 41 | ? | 31% | 34
Cn1c(SCC(=O)Nc2cccc(C(=O)O)c2)nnc1-c1cc2cc(Br)ccc2o1 | 7% | -3% | 13 | 0% | -8% | -34*
O=C(O)c1ccc(N/N=C/c2ccc(OC(=O)c3cccc(Cl)c3)cc2)cc1 | -13% | 0.35µM* | -10 | 10% | ? | -4
O=C(Cc1ccc(Cl)c(Cl)c1)Nc1cccc(S(=O)(=O)N2CCOCC2)c1 | ? | 0% | -80* | ? | 43% | -3
Cc1c(/C(Cc2ccccc2)=N/O)c2ccccc2n1C | -21% | -10% | 34 | ? | -16% | -6
C=C(C1=CCN(S(=O)C(C)(C)C)[C@H]1CCO)c1ccccc1 (stereo partly drawn) | 13µM* | . | 20 | ? | . | -6
Cc1nc2ccccc2c2oc(C(=O)Nc3ccc4c(c3)OCCO4)cc12 | 15µM* | 10% | 0 | 15µM* | 2% | -12
Cc1ccc(Nc2ncnc3sc(C)c(C)c23)cc1C | -28% | -1% | 9 | ? | 0% | -5
O=C(COC(=O)c1ccc([N+](=O)[O-])cc1Cl)c1ccc2c(c1)OCCO2 | . | . | . | . | . | -10
COc1ccc(N(CC(=O)NCCSC2CCCCC2)S(=O)(=O)c2ccc(C)cc2)cc1 | -88% | -2% | -4 | 23µM* | -1% | -1
Cn1c(-c2cc(Br)ccc2O)n[nH]c1=S | -8% | ? | ? | -5% | ? | 2
CCOC(=O)C1=C(CS(=O)(=O)c2ccc(Cl)cc2)NC(=O)NC1c1ccc(SC)cc1 (stereo not drawn) | . | . | . | . | . | -8
CC(C)CC1C(=O)N(Cc2cn(CCC3OCCO3)nn2)CCS(=O)(=O)N1Cc1ccc(-c2ccc(Cl)c(Cl)c2)cc1 (stereo not drawn) | 8.2µM* | . | -26 | 5.2µM* | . | -3
CCOc1ccccc1Nc1nnc(SCC(=O)N2CCCC2)s1 | -10% | 3% | -14 | -8% | 23% | 1
O=C(CCc1c[nH]c2ccccc12)NCc1ccc(Cl)cc1 | . | . | . | . | . | -1
S=c1[nH]nc(CCc2ccccc2)n1Cc1ccccc1 | -30% | 5µM* | 12 | ? | 2.2µM* | -2
CS(=O)(=O)N1CCN(c2ccc(NCc3ccccc3)nn2)CC1 | . | . | . | . | . | -2
COc1ccc(-c2nc(CSCC(=O)NCc3ccc4c(c3)OCO4)c(C)o2)cc1 | -18% | 13µM* | 18 | -13% | 13µM* | -3
CCc1c(C)sc2nc3c(C(=O)N4CCOCC4)cc(C(=O)c4ccccc4O)cn3c(=O)c12 | 23µM* | 2% | -64* | 15µM* | 17% | -5
Cc1ccccc1OCc1nc2ccc(S(=O)(=O)N3CCOCC3)cc2[nH]1 | ? | 6% | -2 | -21% | -17% | -3
Cc1ccc(-n2ncc3c(NNC(=O)c4cccs4)ncnc32)cc1 | 0% | 10µM* | -4 | -8% | 1.3µM* | -15
COc1ccc(NC(=O)CN(C)C(=O)c2cn(-c3ccccc3)nc2-c2ccc(F)cc2)cc1 | ? | . | -53* | ? | . | -1
COc1ccc(N2CCN(c3ccc(S(=O)(=O)N(C(C)C)C(C)C)cn3)CC2)cc1 | 4.6µM* | -1% | 6 | 7.3µM* | ? | 1
SMILES | TDP1 cell CPT | Gal4-VP16 FLuc | IL-1B inflam inh | DT40 TDP1 no CPT | RORgamma inh | LDHA inh
CN1CCc2c(n(CC(O)CNCc3ccccc3)c3ccccc23)C1=O (stereo not drawn) | 8.2µM* | -9% | ? | 8.2µM* | -32% | 0
O=C(Nc1ccc(Cl)c(Cl)c1)C1=Cc2ccccc2OC1 | ? | -14% | ? | 23µM* | 36% | -9
Cc1ccccc1OCC(=O)Nc1cccc(S(=O)(=O)NC2=NCCCCC2)c1 | ? | . | -8 | ? | . | 1
Cc1ccc(SC(Sc2ccc(C)cc2)=C(Cl)/C=N/O)cc1 | . | . | . | . | . | 13
O=C(CSc1nc2c(sc3ccccc32)c(=O)n1Cc1ccco1)NCC1CCCO1 (stereo not drawn) | ? | -7% | 39 | -72% | 13% | 0
Cc1ccc(-n2ncc3c(NCc4ccco4)ncnc32)c(C)c1 | ? | 11% | -1 | ? | ? | -3
Cc1ccc(N2CCN(C(C(=O)Nc3c(C)cccc3C)c3cc4ccccc4o3)CC2)cc1 (stereo not drawn) | 13µM* | . | 4 | 13µM* | . | -10
CC[C@]12c3[nH]c4ccc(Cl)cc4c3CCN1C(=O)[C@@H](CC(=O)NCc1ccco1)C[C@@H]2C(=O)N1CCN(C(=O)C2CC2)CC1 | ? | . | 8 | ? | . | -17
Cc1cc(SCC(=O)Nc2ccc(O)cc2)n2ncc(-c3ccccc3)c2n1 | -30% | -6% | -51* | -2% | 7% | -3
COCc1nnc(NC(=O)c2ccc(S(=O)(=O)N3CCCCCC3)cc2)o1 | -29% | 0.28µM* | 15 | ? | 2.2µM* | 1
O=C(NC1CCCCCC1)C1(Cc2nc3ccccc3s2)CCCC1 | . | . | . | . | . | 0
CCCCNC(=S)Nc1ccc(C)cc1 | . | . | . | . | . | -1
COc1ccccc1NC(=O)c1cc(S(=O)(=O)N2CCN(c3ccccc3Cl)CC2)ccc1F | ? | . | . | -70% | . | -8
CCCNc1c(NS(=O)(=O)c2ccc(F)cc2)c(=O)oc2ccccc12 | . | . | . | . | . | -4
CCc1ccccc1N(CC)C(=O)c1cn(CC)c(=O)c2cc(OC)c(OC)cc12 | ? | -9% | -8 | 21µM* | 8% | -2
COC(=O)C(C)Oc1ccc2c(=O)c(-c3ccc4c(c3)OCCO4)coc2c1 (stereo not drawn) | . | . | . | . | . | -34*
NC(=O)CC(NC(=O)c1ccccc1)c1ccc(N2CCC(Cc3ccccc3)CC2)c([N+](=O)[O-])c1 (stereo not drawn) | 7.3µM* | 11µM* | -20 | 5.2µM* | ? | -7
Cc1ccc(CNC(=O)c2cc3cc(C)ccc3[nH]2)cc1 | . | . | . | . | . | 0
